Compound activity from PubChem BioAssay.
An excerpt weighted towards active compounds, which were near 27% of everything screened.
CYP2C19 inhib – human CYP2C19 inhibition; CYP2C19 Supersomes, luciferin-H EGE luminescence, 30 min; 96,000 tested, 21% active; inhibition, % at 5 µM; P33261;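 active = CYP2C19 inhibition above a set limit at 5 µM in the primary screen, cut at about 50% in these data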;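 note: plate controls were negative control wells for no effect and 2.5 mM tranylcypromine positive control for full effect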
Target sequence (P33261 whole entry, looked up): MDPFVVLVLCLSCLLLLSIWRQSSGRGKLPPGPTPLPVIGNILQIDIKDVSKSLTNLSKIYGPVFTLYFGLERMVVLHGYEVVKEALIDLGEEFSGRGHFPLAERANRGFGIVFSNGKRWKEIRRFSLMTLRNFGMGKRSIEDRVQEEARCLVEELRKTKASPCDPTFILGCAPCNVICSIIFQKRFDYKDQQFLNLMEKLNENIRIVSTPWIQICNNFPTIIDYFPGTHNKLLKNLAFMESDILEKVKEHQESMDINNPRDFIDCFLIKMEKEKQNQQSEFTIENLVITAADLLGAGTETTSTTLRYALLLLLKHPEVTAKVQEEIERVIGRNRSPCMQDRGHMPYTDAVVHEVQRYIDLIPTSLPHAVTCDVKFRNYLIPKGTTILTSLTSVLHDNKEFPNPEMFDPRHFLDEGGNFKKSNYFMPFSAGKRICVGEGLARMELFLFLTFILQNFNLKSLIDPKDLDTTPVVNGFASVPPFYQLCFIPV
CYP2C9 act – increases human cytochrome P450 2C9 activity | P11712 | activation factor at 5 µM | 96,000 tested, 1.4% active | AID 1024 | recombinant CYP2C9, luciferin-H conversion, luminescence; stronger effect = higher value; factor 1 = untreated enzyme, 0 = blocked;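 active = activation factor of 2 or more for CYP2C9 at a 5 µM dose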;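 note: 0 = sulfaphenazole-blocked wells and 1 = vehicle-only wells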
Cav3 T inh – human Cav3.2 channel inhibition, primary screen. Cav3.2-expressing cells, Fluo-4 calcium fluorescence FDSS; stronger effect = lower value. B-score at 10 µM. 100,000 tested, 4% active;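 active = single-dose well whose peak fluorescence ratio is a statistical outlier from its plate by either plate-standardised score or position-corrected B-score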
CYP2C19 activ – increases human CYP2C19 enzyme activity; recombinant CYP2C19, luciferin-H EGE luminescence; stronger effect = higher value; 0 = fully inhibited enzyme, 1 = untreated enzyme; activation factor at 5 µM; 96,000 tested, under 10 active;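 active = activation factor of at least 2 at 5 µM in the primary screen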;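 note: 0 = wells with 2.5 mM tranylcypromine and 1 = vehicle-only wells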
CYP2C9 inh – inhibitors of human CYP2C9; P11712; CYP2C9 Supersomes, luciferin-H conversion, luminescence; inhibition, % at 5 µM; 96,000 tested, 20% active; AID 777;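 active = blocking of liver enzyme CYP2C9 beyond about 50% at 5 µM, limit read from the data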
* = called active by the depositor; . = no result given.

SMILES	CYP2C19 inhib	CYP2C9 act	Cav3 T inh	CYP2C19 activ	CYP2C9 inh
CCOc1ccc(N/C=C/C(=O)c2ccc(C)cc2)c([N+](=O)[O-])c1	23	1.8	.	0.8	-80
O=C(NC(NC(=S)Nc1ccc(Cl)cc1Cl)C(Cl)(Cl)Cl)c1cccc([N+](=O)[O-])c1 (stereo unspecified)	7	0.1	-4.9*	0.9	88*
Cc1noc(C)c1COc1cccc(C(=O)OCCOc2ccc(F)cc2)c1	98*	0.1	-2.1	0	89*
CC(=O)Nn1c(COc2ccccc2C)nc2ccccc2c1=O	76*	0.2	0.81	0.2	77*
O=C(Nc1ccc(S(=O)(=O)N2CCCC2)cc1)c1cccnc1	26	0.3	-1.4	0.7	71*
CCOC(=O)c1cc2c(C)n(-c3ccc(OCC)cc3)c(C)c2ccc1=O	64*	0.8	-2.9	0.4	20
O=C(CCN1CCN(c2ccccc2)CC1)Nc1cccc(Br)c1	.	.	-2.8	.	.
CCN(CC)CCOC(=O)c1ccc(NC(=O)C2(c3ccccc3)CCCC2)cc1	0	1	-1.5	1	3
Cc1ccccc1C(=O)NCc1ccncc1	10	0.7	-0.97	0.9	28
COc1ccc(NC(=O)C2CCCN(C)C2)cc1OCC(C)C (stereo unspecified)	.	.	1.2	.	.
O=C(Nc1nccs1)C1CCN(S(=O)(=O)c2cnc[nH]2)CC1	29	0.1	0.51	0.7	86*
C[C@H]1C=C(C(=O)NC2CC2)O[C@@H](OCc2ccc(CO)cc2)C1	.	.	1.1	.	.
CCOc1cc(/C=C2/SC(=Nc3ccccc3)N(Cc3cccnc3)C2=O)ccc1OCC#N	13	1	-0.54	0.9	-1
CCOC(=O)SC1=N/C(=C\c2ccc(N(C)C)cc2)C(=O)S1	10	0.3	.	0.9	68*
COc1ccc(Cl)cc1N1C(=O)C2CCCN2C1c1ccc(F)cc1 (stereo unspecified)	49	2*	1.2	0.5	-98
Cc1nnc(SCc2ccc(Cl)cc2Cl)[nH]c1=O	11	0.2	0.8	0.9	80*
Cc1ccc(NC(=O)CSc2nnc(-c3ccccc3Br)o2)cc1C	51*	0.3	.	0.5	73*
COc1ccc(N2CCN(Cc3nc(N)nc(Nc4ccc(C)c(Cl)c4)n3)CC2)cc1	59*	0.3	-5.2*	0.4	68*
CCCNC(=O)c1ccccc1NC(=O)c1ccccc1N(C)S(C)(=O)=O	.	.	0.067	.	.
Cc1ccc(Cl)c(OCC(=O)NCc2ccco2)c1	32	1.4	-0.17	0.7	-38
O=C(NCc1cccnc1)c1ccc(COc2cccc3ccccc23)o1	53*	1	-2.9	0.5	2
Cc1cc(/C=C(\C#N)C(=O)NCc2ccco2)c(C)n1C1CCCC1	-23	0.8	-2	1.2	22
Cc1nnc(NC(=O)CSc2cn(Cc3ccccc3)c3ccccc23)s1	-1	1.1	-0.57	1	-9
COc1ccc(OC)c(/C=N/NC(=O)CC2C(=O)NN=C2C)c1 (stereo unspecified)	-11	1	-0.19	1.1	-5
O=C(NC1CCCCC1)c1cccc(Cn2cc(Cl)cn2)c1	3	0.9	0.96	1	12
SMILES	CYP2C19 inhib	CYP2C9 act	Cav3 T inh	CYP2C19 activ	CYP2C9 inh
O=C(CCC1CCCC1)Nc1ccc(Br)cn1	28	0.7	-1.3	0.7	27
C=CCOc1ccccc1CN1CCSCC1	71*	0.9	0.36	0.3	10
CCCCCn1c(N2CCC(Cc3ccccc3)CC2)nc2c1c(=O)[nH]c(=O)n2C	.	.	-4.8*	.	.
CCOc1ccc(N(CC(=O)Nc2ccccc2)S(C)(=O)=O)cc1	88*	0.3	-0.6	0.1	70*
COc1ccc(N2CCN(CCCNC(=O)CC3Oc4ccc(C)cc4NC3=O)CC2)cc1 (stereo unspecified)	13	0.2	0.25	0.9	77*
CCOC(=O)CC1(CC(=O)OCC)NC(=O)c2c(C)sc(C(=O)OCC)c2N1	96*	0.5	0.7	0	48
FCCCOc1ccc(/C=N/OCc2ccc(Cl)cc2Cl)cc1	4	0.9	-1.3	1	12
Cc1ccc(C(=O)NC(=S)Nc2cccc3c(C)cc(C)nc23)cc1	9	0.9	-1	0.9	10
O=C(OCc1ccc2c(c1)OCO2)c1ccc(S(=O)(=O)N2CCCCC2)cc1	10	0.8	-0.013	0.9	20
Cc1ccc2nc(C3CCN(CC(=O)N4CCCCCC4)CC3)[nH]c2c1	4	0.9	0.96	1	10
COc1ccc(N2CCN(C(CNC(=O)c3ccc4c(c3)OCO4)c3cccnc3)CC2)cc1 (stereo unspecified)	17	0.7	1	0.8	28
COc1ccc2nc(C)[nH]c(=O)c2c1	2	0.9	0.51	1	10
O=C(CSc1nnc(-c2ccco2)n1-c1ccccc1)NCc1ccc2c(c1)OCO2	47	0.6	0.11	0.5	40
CCOC(=O)N1CCN(C2=NC3(CCCCC3)C(C#N)C(=O)N2)CC1 (stereo unspecified)	-1	1	-0.64	1	0
O=C(COC(=O)Cc1ccc(S(=O)(=O)N2CCCCC2)s1)Nc1ccc2c(c1)OCO2	66*	0	-0.066	0.3	98*
CC(=O)N1CCN(c2ccc(Oc3nnnn3-c3ccccc3)cc2)CC1	4	1	0.83	1	-1
COc1ccc2c(c1)c1ncn(CCN3CCCCC3)c(=O)c1n2C	43	0.4	-1.2	0.6	56*
O=C1CCN(S(=O)(=O)c2ccccc2)N1	3	1	.	1	5
O=S(=O)(Nc1cccc(CCc2ccccn2)c1)c1ccc2ccccc2c1	99*	0.7	-4.4*	0	27
COc1ccc(-c2nc3ccc(N4CCCC4)cc3c(=O)[nH]2)cc1OC	-5	1	.	1	4
CCc1ccccc1N(C)C(=O)CCc1nc(-c2ccc(C)cc2)no1	46	0.4	-5.5*	0.5	63*
COc1ccc(COC(=O)Nc2cc3c(C(F)(F)F)nn(C)c3s2)cc1	49	1.1	-3.2	0.5	-10
O=C(CN(C(=O)CNC(=O)c1cccs1)c1ccc2c(c1)OCCO2)NC1CCCC1	25	0.1	-0.3	0.8	91*
COc1cccc([C@@H]2Oc3ccc(Br)cc3C(=O)[C@H]2OC(=O)NC2CCCC2)c1	.	.	-1.1	.	.
CCOC(=O)Cc1csc(NC(=O)CSc2nnnn2-c2ccc(C)cc2C)n1	.	.	-2.8	.	.
SMILES	CYP2C19 inhib	CYP2C9 act	Cav3 T inh	CYP2C19 activ	CYP2C9 inh
CCc1n[nH]c2c1C(=O)CC(C)(C)C2	12	1	-0.61	0.9	-4
CCC(CC)C(=O)N=C1SC2CS(=O)(=O)CC2N1CCc1ccc(OC)cc1 (stereo unspecified)	80*	0.2	-3.1	0.2	77*
CCOC(=O)CC1C(=O)NCCN1S(=O)(=O)c1cc(Cl)c(Cl)cc1Cl (stereo unspecified)	62*	1.2	-0.28	0.4	-21
CCc1cccc(NC(=O)COc2ccccc2)c1	52*	1	-3.6	0.5	5
OC(CN(c1ccccc1)c1ccccc1)Cn1cnc2ccccc21 (stereo unspecified)	96*	0	-5*	0	98*
COCCN1C(=O)c2ccccc2C(C(=O)Nc2ccc3c(c2)OCCO3)C1c1ccc(F)cc1 (stereo unspecified)	-3	1	0.55	1	2
Cc1cc(C)nc(NC(=O)c2ccc(OC(C)C)cc2)n1	17	1.1	0.78	0.8	-6
